From ChEMBL document CHEMBL3433997, “St. Jude Leishmania screening dataset” (2016) come the findings set out here.

Structures are written as SMILES.

The inhibition is the change of the read-out against control, counted positive when it falls.

In the test the target is Glucose transporter (Leishmania mexicana) (UniProt O61059). The test can be described thus: ST_JUDE_LEISH: Cytotoxicity at 2uM final concentration against transgenic Leishmania Mexicana promastigotes LmGT2 that are glucose transport deficient and complemented with the L. Mexicana glucose transporter 2. Activity is measured by DNA content using SYBR green in vitro. Format: functional.
In the case of `COc1ccc2[nH]ccc(=NN=Cc3ccccc3)c2c1`, the inhibition is 5.06%.
Then `O=c1cc(NCCCCNCc2cccc(Cl)c2)[nH]c2ccccc12`, with 1.87%.
In the case of `Cc1cc(=NN=Cc2ccc(Cl)cc2)c2cc(F)ccc2[nH]1`, the inhibition is -0.34%.
Then `Cc1cccc2nc(-c3ccc(-c4cccc(CNCCCN5CCCC5=O)c4)s3)[nH]c12`, with 2.91%; and `O=C(NCCCN1CCC(Cc2ccccc2)CC1)c1cc2c(Cl)nc3ccccc3c2s1`, with -0.45%; and `CCn1ccc2c(N3CCCS3(=O)=O)cc(C(=O)N[C@@H](Cc3ccccc3)[C@H](O)CNC(C)(C)CCCC(C)C)cc21`, with 2.41%.
For `Cc1cccc2nc(-c3ccc(-c4ccc(CN5CCC(C(N)=O)CC5)cc4)cc3)[nH]c12`, the inhibition was 5.21%.
Then `O=C(CCc1c[nH]cn1)Nc1cccc(-c2ccc(-c3nc4cc(F)ccc4[nH]3)s2)c1`, with 9.84%.
Consider `O=C(Nc1ccc(Oc2ccc(OC(F)(F)F)cc2)cc1)c1ccco1`, for which the inhibition is -0.53%.
As for `CC(=O)Nc1ccc(OCCN(Cc2ccccc2C(F)(F)F)c2ccc(C#N)c(C(F)(F)F)c2)cc1`, the figure is 28.2%; as for `COc1ccc(-c2nc(NC(=O)Cc3ccc(OC)c(OC)c3)sc2C)cc1`, 1.83%; as for `COc1ccc(NCCCNc2ccnc3ccccc23)cc1`, 1.73%.
As for `Cc1nc2ccc3ccc(CNc4ccc5c(c4)CN([C@H](CCC(=O)O)C(=O)O)C5=O)cc3c2c(=O)[nH]1`, the figure is 10%.
Consider `Cc1cccc2nc(-c3ccc(-c4ccc(C(=O)NCCN5CCCC5)cc4)cc3)[nH]c12`, for which the inhibition was -0.61%.
As for `CC(C)(C)NCCN(Cc1ccc(-c2ccc(C(F)(F)F)cc2)cc1)C(=O)Cn1c(CCc2cccc(F)c2F)nc(=O)c2ccccc21`, the figure is 1.15%.
As for `CC(C)CCN1CCCN(Cc2cccc(NC(=O)c3ccc(Cl)c(Cl)c3)c2)CC1`, the figure is -3.74%; as for `NC1CCN(c2nc(NCCc3ccc(O)cc3)nc(NCc3ccccc3-c3ccc(C(F)(F)F)cc3)n2)CC1`, 2.19%; as for `NC(=O)c1cccc(C(=O)Nc2cccc(-c3ccc(-c4nc5ccccc5[nH]4)s3)c2)c1`, 0.12%.
Then `CCCCNC[C@@H](O)[C@H](Cc1ccccc1)NC(=O)c1cc(NCC)cc(N2CCCCS2(=O)=O)c1`, with 3.45%; and `CCN1CCN(c2cc(C)c3cc(NC(=O)c4cccc(C(F)(F)F)c4)ccc3n2)CC1`, with 1.11%; and `COC(=O)c1cccc(NC(=O)NCCNc2ccnc(Nc3ccc(F)cc3)n2)c1`, with 2.45%.
For the compound `O=C(Nc1cc(F)cc(F)c1)N[C@H]1CCN(CCCCCNC(=O)C2CC2c2ccc(Cl)c(Cl)c2)C1` (stereo not given in full), the inhibition was -1.55%.
As for `Cc1ccc(CN2CCN(Cc3cccc(NC(=O)c4ccc5ccccc5c4)c3)CC2)cc1C`, the inhibition was 4.04%.
As for `Cc1n[nH]c2cc(Nc3nccc(Nc4ccc(Oc5ccccc5)cc4)n3)ccc12`, the figure is 6.15%; as for `CN(C(=O)c1cc2c(-c3cncnc3)cccc2[nH]1)c1ccccc1`, -0.72%.
Then `COc1ccc2c(c1)nc(CNC(=N)N)n2Cc1ccc(Cl)cc1`, with 1.85%; and `CC(C)N(CCOc1ccc2c(c1)N(C(=O)Nc1ccc(Cl)c(Cl)c1)CC2)C(C)C`, with -4.18%; and `COc1cccc(C(=O)OC2=C3CCC(=O)C3(C)CCC2=O)c1` (stereo not given), with 6.31%.
As for `CC1(C)NC(N)=NC(=N)N1OCCCc1ccc(Cl)cc1Cl`, the figure is 2.33%; as for `CC1CN(c2nc(NCCc3ccc(O)cc3)nc(NCc3ccccc3-c3ccc(C(F)(F)F)cc3)n2)CC(C)N1` (stereo not given), 6.55%.
For `N=C(/N=C(/NCCCCCCN/C(=N\C(=N)Nc1ccc(Cl)cc1)N1CCCCC1)N1CCCCC1)Nc1ccc(Cl)cc1`, the inhibition was -0.71%.
As for `Cc1ccc(CN2CCCN(Cc3cccc(NC(=O)c4cc5ccccc5s4)c3)CC2)cc1C`, the figure is -0.17%; as for `Cc1cccc2nc(-c3cccc(-c4ccc(NC(=O)C(C)CN5CCOCC5)cc4)c3)[nH]c12` (stereo not given), 4.9%.
Take `COc1ccc(NC(=O)[C@H](CC(C)C)Nc2cc(C)nc(NCCOc3ccccc3)n2)cc1`: the inhibition was -0.23%.
As for `Cc1nnsc1C(=O)Nc1cccc(-c2csc(-c3nc4ccccc4[nH]3)c2)c1`, the figure is 1.45%.
As for `CC(C)NC[C@@H](O)[C@H](Cc1ccccc1)NC(=O)c1cc2c3c(c1)c(C(C)C)cn3CCS(=O)(=O)N2C`, the figure is 2.8%; as for `COC(=O)C(Cc1ccccc1)C(CSCc1ccc(OC)cc1)C(=O)N[C@@H](C(=O)OC(C)(C)C)c1ccc(C(C)(C)C)cc1` (stereo not given in full), 5.18%; as for `COc1ccc(-c2cnc3ccc(N4CCCC4)nn23)cc1OC`, 2.83%.
Then `COc1ccc2[nH]c(C)cc(=NN=Cc3ccncc3)c2c1`, with 4.43%; and `CC(C)CCN1CCCN(Cc2ccc(C(=O)Nc3ccc(F)c(F)c3)cc2)CC1`, with 4.14%.
